Results taken from PubChem BioAssay (EPA / NIEHS).
Inconclusive results are not listed. Activity calls are given as the source filed them. Rule for the calls, unless noted: active = hit-call score of the fitted dose curve at least 0.9, where 1 is the maximum; inactive = score below 0.9.

Columns and labels:
[1] = target: Myc proto-oncogene protein (Homo sapiens) (UniProt P01106); experiment: ATG_Myc_CIS: Attagene CIS-FACTORIAL HepG2 Assay for human Myelocytomatosis (Myc) Proto-Oncogene Transcription Factor (AID 2282990); conditions: HepG2, Attagene cis-reporter transcription factor activity; actives raise or lower the signal
Outline: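 After 24 h chemical treatment of HepG2 cells carrying multiplexed cis-regulated reporter constructs, reporter transcripts quantified by RT-PCR and capillary electrophoresis of fluorescent fragments. Gain or loss fitted against DMSO baseline.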

[2] = ATG_NF_kB_CIS: Attagene CIS-FACTORIAL HepG2 Assay for human Nuclear Factor Kappa B (NF-kB) (AID 2282991); conditions: HepG2 Attagene cis-factorial NF-kB reporter mRNA; actives raise or lower the signal
Outline: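 Multiplexed cis-reporter assay in transiently transfected HepG2. 24 h treatment; RNA isolated, RT-PCR, labelled fragments resolved by CE. DMSO baseline.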

[3] = ATG_NRF2_ARE_CIS: Attagene CIS-FACTORIAL HepG2 Assay for human Nuclear Factor Erythroid 2 Related Factor 2 (NFR2) response to Antioxidant Response Elements (ARE) (AID 2282992); conditions: HepG2 Attagene ARE/NRF2 reporter, transcription factor activity; actives raise or lower the signal
Outline: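 Using transiently transfected HepG2 cells exposed for 24 h, reporter mRNA levels were determined by RT-PCR with fluorescent primer extension and capillary electrophoresis, analysed for gain or loss of signal against DMSO.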

[4] = ATG_Oct_MLP_CIS: Attagene CIS-FACTORIAL HepG2 Assay for human Octamer-Binding Transcription Factor (Oct) (AID 2282993); conditions: HepG2 Attagene cis-factorial Oct reporter, mRNA; actives raise or lower the signal
Outline: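 HepG2 cells transiently transfected with cis-element-driven reporter transcription units (endogenous TF activity); 24 h compound exposure. Reporter mRNA quantified by RT-PCR, 6-FAM labelling, HpaI digestion and capillary electrophoresis; bidirectional fit versus DMSO baseline.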

[5] = target: human Peroxisome Proliferator-activated Receptor alpha (PPARa), PPARA (gene 5465) (UniProt Q07869); experiment: ATG_PPARa_TRANS: Attagene TRANS-FACTORIAL HepG2 Assay for human Peroxisome Proliferator-activated Receptor alpha (PPARa) (AID 2283001; active = hit-call score of the fitted dose curve at least 0.9, where 1 is the maximum;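 for AC50: potency for gain of reporter signal over DMSO so agonist or activator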)
Outline: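 Reporter transcripts quantified by RT-PCR plus capillary electrophoresis after 24 h treatment, fitted upward relative to DMSO. Cells: human HepG2 transiently carrying multiple GAL4-UAS reporter units driven by NR-Gal4 chimeras.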

[6] = target: Peroxisome proliferator-activated receptor gamma (Homo sapiens) (UniProt P37231); experiment: ATG_PPARg_TRANS: Attagene TRANS-FACTORIAL HepG2 Assay for human Peroxisome Proliferator-activated Receptor-gamma (PPARg) (AID 2283007; active = hit-call score of the fitted dose curve at least 0.9, where 1 is the maximum)
Outline: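 Human hepatoma HepG2, transient MRTU transfection, 24 h treatment. mRNA reporter signal by RT-PCR plus capillary electrophoresis, fluorescence detection; fitted for increase over DMSO negative control.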

[7] = target: Nuclear receptor subfamily 1 group I member 2 (Homo sapiens) (UniProt O75469); experiment: ATG_PXR_TRANS: Attagene TRANS-FACTORIAL HepG2 Assay for human Pregnane X Receptor (PXR) (AID 2283008; active = hit-call score of the fitted dose curve at least 0.9, where 1 is the maximum)
Outline: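 Multiplexed TRANS reporter panel in HepG2; this component tracks PXR-Gal4-driven reporter mRNA after 24 h dosing, measured by RT-PCR with capillary electrophoresis fluorescence, fitted against DMSO.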

[8] = target: human RAR-related Orphan Receptor gamma (RORg), RORC (gene 6097) (UniProt P51449); experiment: ATG_RORg_TRANS: Attagene TRANS-FACTORIAL HepG2 Assay for human RAR-related Orphan Receptor gamma (RORg) (AID 2283011; active = hit-call score of the fitted dose curve at least 0.9, where 1 is the maximum)
Outline: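 Chimeric RORg-Gal4 transactivation in transfected HepG2; 24 h exposure; RT-PCR/capillary electrophoresis readout of reporter mRNA, DMSO baseline.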

[9] = BSK_3C_uPAR: BioMAP Diversity Plus: 3C Assay for Urokinase-type plasminogen activator receptor (uPAR) Biomarker Activity (AID 2282998); conditions: BioMAP 3C HUVEC, uPAR biomarker ELISA; actives raise or lower the signal
Outline: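 Primary human umbilical vein endothelial cells, 3C system; surface uPAR measured by ELISA 24 h after dosing. Cytotoxicity via SRB total protein in parallel cultures; bidirectional fit against DMSO.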

[10] = BSK_3C_VCAM1: BioMAP Diversity Plus: 3C Assay for Vascular cell adhesion molecule 1 (VCAM1) Biomarker Activity (AID 2282999); conditions: BioMAP 3C HUVEC, VCAM1 ELISA, cytokine-stimulated; actives raise or lower the signal
Outline: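 Activity fitted in both directions relative to DMSO, with ELISA measurement of the surface marker on primary HUVEC (3C) at 24 h post-treatment; parallel SRB staining (0.1% SRB, TCA-fixed, 560 nm) flagged overt cytotoxicity.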

[11] = BSK_4H_Eotaxin3: BioMAP Diversity Plus: 4H Assay for Eotaxin 3 Biomarker Activity (AID 2283000); conditions: primary human endothelial cells (HUVEC); actives raise or lower the signal;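 note: CCL26 protein level quantified by ELISA in parallel with SRB cytotoxicity check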
Outline: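 ELISA quantitation of CCL26 (Eotaxin-3) protein from chemically dosed human vascular endothelial cells at 24 h; increases and decreases both scored relative to DMSO-treated baseline.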

[12] = read-out: Intercellular Adhesion Molecule 1 (ICAM1), ICAM1 (gene 3383); experiment: BSK_3C_ICAM1: BioMAP Diversity Plus: 3C Assay for Intercellular Adhesion Molecule 1 (ICAM1) Biomarker Activity (AID 2283003); conditions: primary human endothelial cells (HUVEC); actives raise or lower the signal
Outline: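 ELISA readout of ICAM1 in human umbilical vein endothelial cells in the 3C system, taken 24 h post-dose. Gain or loss of signal versus DMSO was fitted in both directions, with SRB total-protein staining run in parallel.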

[13] = target: human Retinoic Acid Receptor beta (RARb), RARB (gene 5915) (UniProt P10826); experiment: ATG_RARb_TRANS: Attagene TRANS-FACTORIAL HepG2 Assay for human Retinoic Acid Receptor beta (AID 2283004; active = hit-call score of the fitted dose curve at least 0.9, where 1 is the maximum)
Outline: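 Fluorescent capillary-electrophoresis detection of GAL4-UAS reporter mRNA defines the endpoint, with induction over DMSO-treated wells scored as activity. Transiently transfected human hepatoma HepG2 cells expressing exogenous NR–Gal4 proteins are exposed to test chemicals for 24 h.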

[14] = target: Retinoic acid receptor alpha (Homo sapiens) (UniProt P10276); experiment: ATG_RARa_TRANS: Attagene TRANS-FACTORIAL HepG2 Assay for human Retinoic Acid Receptor alpha (RARa) (AID 2283005; active = hit-call score of the fitted dose curve at least 0.9, where 1 is the maximum)
Outline: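 Reporter transcripts, measured by RT-PCR with fluorescent labeling and capillary electrophoresis after 24 h dosing, reflect activity of an exogenous human RARa–GAL4 fusion in transiently transfected HepG2. Fitted for increase relative to DMSO.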

[15] = BSK_3C_Proliferation: Cell Proliferation Assessment in the BioMAP Diversity Plus: 3C Assay (AID 2283006); conditions: primary human endothelial cells (HUVEC);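 for AC50: potency may reflect either rise or fall in cell number versus DMSO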
Outline: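 Proliferation as total protein: sulforhodamine B (0.1%) stain of TCA-fixed subconfluent human umbilical vein endothelial cells, absorbance 560 nm, 48 h after dosing. Activity fitted in both directions against DMSO baseline.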

[16] = target: human RAR-related Orphan Receptor beta (RORb), RORB (gene 6096) (UniProt Q92753); experiment: ATG_RORb_TRANS: Attagene TRANS-FACTORIAL HepG2 Assay for human RAR-related Orphan Receptor beta (RORb) (AID 2283010; active = hit-call score of the fitted dose curve at least 0.9, where 1 is the maximum)
Outline: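 Read-out is reporter mRNA induction, quantified by RT-PCR with fluorescent capillary electrophoresis, 24 h post-dose in transiently transfected HepG2 expressing exogenous NR-Gal4 chimera. Activity fitted upward versus DMSO.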

[17] = target: human Retinoic Acid Receptor gamma (RARg), RARG (gene 5916) (UniProt P13631); experiment: ATG_RARg_TRANS: Attagene TRANS-FACTORIAL HepG2 Assay for human Retinoic Acid Receptor gamma (RARg) (AID 2283009; active = hit-call score of the fitted dose curve at least 0.9, where 1 is the maximum)
Outline: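 Transactivation of exogenous RARg-Gal4 fusion measured as reporter transcript induction after 24 h in transfected HepG2 cells. RNA reverse-transcribed, amplified, fluorescently labeled and resolved by capillary electrophoresis; increase relative to DMSO.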

[18] = target: human Peroxisome Proliferator-activated Receptor delta (PPARd), PPARD (gene 5467) (UniProt Q03181); experiment: ATG_PPARd_TRANS: Attagene TRANS-FACTORIAL HepG2 Assay for human Peroxisome Proliferator-activated Receptor delta (PPARd) (AID 2283002; active = hit-call score of the fitted dose curve at least 0.9, where 1 is the maximum)
Outline: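 Read-out is induced reporter mRNA, quantified by RT-PCR with fluorescent labelling and capillary electrophoresis after 24 h dosing. Cells are HepG2 transiently carrying multiple GAL4-UAS reporter units driven by exogenous NR-GAL4 chimeras; DMSO serves as baseline.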

[19] = BSK_3C_TissueFactor: BioMAP Diversity Plus: 3C Assay for Tissue Factor Biomarker Activity (AID 2282997); conditions: BioMAP 3C HUVEC, tissue factor biomarker readout; actives raise or lower the signal
Outline: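 In this endothelial system, HUVEC are treated for 24 h and Tissue Factor is assessed by ELISA, normalised to DMSO.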

[20] = target: Cellular tumor antigen p53 (Homo sapiens) (UniProt P04637); experiment: ATG_p53_CIS: Attagene CIS-FACTORIAL HepG2 Assay for human p53 Transcription Factor (AID 2282994); conditions: HepG2 p53 cis-element reporter, Attagene mRNA; actives raise or lower the signal
Outline: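 In HepG2 cells, reporter transcription units under cis-regulatory promoters were transiently introduced. Following 24 h treatment, RNA was processed to labelled, digested cDNA fragments read by capillary electrophoresis; fitting was bidirectional versus DMSO.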

Measured: AC50

human Retinoic Acid Receptor beta (RARb), RARB (gene 5915), sequence (P10826 whole entry, looked up, the tested form may be a part): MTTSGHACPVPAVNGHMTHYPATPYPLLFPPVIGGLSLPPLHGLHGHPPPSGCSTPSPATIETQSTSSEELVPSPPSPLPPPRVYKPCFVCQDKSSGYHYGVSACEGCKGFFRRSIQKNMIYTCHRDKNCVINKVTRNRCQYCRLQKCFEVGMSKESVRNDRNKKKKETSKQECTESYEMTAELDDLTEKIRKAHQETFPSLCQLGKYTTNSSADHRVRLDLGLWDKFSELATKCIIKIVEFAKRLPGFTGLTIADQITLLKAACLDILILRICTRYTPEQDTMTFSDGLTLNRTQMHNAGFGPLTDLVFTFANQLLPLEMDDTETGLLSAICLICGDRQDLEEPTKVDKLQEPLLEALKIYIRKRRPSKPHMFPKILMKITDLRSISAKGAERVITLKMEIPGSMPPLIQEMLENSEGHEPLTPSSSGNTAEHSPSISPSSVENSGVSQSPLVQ
human Retinoic Acid Receptor gamma (RARg), RARG (gene 5916), sequence (P13631 whole entry, looked up, the tested form may be a part): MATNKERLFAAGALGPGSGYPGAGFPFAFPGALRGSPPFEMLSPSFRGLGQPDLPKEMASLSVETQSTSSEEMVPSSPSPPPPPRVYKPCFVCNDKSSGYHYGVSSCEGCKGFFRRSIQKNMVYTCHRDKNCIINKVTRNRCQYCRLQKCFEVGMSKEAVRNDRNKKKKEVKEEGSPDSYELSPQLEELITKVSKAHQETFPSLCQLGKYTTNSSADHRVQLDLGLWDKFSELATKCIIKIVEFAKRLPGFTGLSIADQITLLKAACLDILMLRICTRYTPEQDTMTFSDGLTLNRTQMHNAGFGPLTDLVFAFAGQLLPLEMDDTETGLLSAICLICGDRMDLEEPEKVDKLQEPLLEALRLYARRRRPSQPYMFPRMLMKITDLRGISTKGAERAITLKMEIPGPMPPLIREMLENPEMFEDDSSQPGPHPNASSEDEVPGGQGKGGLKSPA
human Peroxisome Proliferator-activated Receptor alpha (PPARa), PPARA (gene 5465), sequence (Q07869 whole entry, looked up, the tested form may be a part): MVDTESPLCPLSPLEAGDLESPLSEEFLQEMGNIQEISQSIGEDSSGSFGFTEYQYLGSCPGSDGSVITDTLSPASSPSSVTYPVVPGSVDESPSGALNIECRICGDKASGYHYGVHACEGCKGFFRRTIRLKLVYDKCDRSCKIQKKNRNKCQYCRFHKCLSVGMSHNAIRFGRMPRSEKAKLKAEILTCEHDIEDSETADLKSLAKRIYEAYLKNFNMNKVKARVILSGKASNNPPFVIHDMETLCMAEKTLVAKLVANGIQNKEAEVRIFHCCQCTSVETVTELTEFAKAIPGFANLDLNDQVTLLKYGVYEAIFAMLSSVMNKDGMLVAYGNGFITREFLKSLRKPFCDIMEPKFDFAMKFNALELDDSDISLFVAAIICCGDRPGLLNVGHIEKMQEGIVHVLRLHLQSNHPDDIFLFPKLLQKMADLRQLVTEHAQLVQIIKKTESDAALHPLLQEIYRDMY
human RAR-related Orphan Receptor beta (RORb), RORB (gene 6096), sequence (Q92753 whole entry, looked up, the tested form may be a part): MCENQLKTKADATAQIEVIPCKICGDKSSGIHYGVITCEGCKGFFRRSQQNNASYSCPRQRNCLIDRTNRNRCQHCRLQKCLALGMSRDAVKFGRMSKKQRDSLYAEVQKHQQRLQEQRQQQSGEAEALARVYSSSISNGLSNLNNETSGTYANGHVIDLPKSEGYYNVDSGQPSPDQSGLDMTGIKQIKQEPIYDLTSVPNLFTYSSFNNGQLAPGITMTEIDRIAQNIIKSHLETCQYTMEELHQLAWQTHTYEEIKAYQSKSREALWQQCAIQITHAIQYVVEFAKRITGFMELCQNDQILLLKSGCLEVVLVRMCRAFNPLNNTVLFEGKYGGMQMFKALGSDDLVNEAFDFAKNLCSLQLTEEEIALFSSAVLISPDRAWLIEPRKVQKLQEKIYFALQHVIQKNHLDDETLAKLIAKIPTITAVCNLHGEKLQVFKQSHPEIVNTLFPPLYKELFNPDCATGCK
Cellular tumor antigen p53 (Homo sapiens), sequence (P04637 whole entry, looked up, the tested form may be a part): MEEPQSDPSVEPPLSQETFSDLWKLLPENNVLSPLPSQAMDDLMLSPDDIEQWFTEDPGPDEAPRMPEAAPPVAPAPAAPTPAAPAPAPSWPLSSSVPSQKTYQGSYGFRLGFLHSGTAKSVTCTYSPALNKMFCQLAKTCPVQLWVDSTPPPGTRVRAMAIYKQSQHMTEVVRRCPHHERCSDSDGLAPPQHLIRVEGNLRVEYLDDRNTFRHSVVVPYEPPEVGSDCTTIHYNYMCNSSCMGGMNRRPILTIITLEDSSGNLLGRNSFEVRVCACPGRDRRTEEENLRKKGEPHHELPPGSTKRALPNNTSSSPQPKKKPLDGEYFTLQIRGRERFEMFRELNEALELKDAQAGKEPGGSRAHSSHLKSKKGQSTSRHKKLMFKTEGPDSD
human Peroxisome Proliferator-activated Receptor delta (PPARd), PPARD (gene 5467), sequence (Q03181 whole entry, looked up, the tested form may be a part): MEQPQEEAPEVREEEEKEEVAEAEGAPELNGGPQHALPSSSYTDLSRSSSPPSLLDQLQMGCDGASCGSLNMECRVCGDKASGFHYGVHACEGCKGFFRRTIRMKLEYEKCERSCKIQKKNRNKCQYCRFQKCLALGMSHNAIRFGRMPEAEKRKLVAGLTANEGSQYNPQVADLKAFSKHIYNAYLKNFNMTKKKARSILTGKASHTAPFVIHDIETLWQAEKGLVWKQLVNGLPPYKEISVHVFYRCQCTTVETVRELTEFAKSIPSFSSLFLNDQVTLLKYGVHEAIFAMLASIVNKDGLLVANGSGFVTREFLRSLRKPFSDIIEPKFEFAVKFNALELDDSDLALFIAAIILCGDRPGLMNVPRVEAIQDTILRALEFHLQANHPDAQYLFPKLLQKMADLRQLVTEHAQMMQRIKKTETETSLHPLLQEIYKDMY
Nuclear receptor subfamily 1 group I member 2 (Homo sapiens), sequence (O75469 whole entry, looked up, the tested form may be a part): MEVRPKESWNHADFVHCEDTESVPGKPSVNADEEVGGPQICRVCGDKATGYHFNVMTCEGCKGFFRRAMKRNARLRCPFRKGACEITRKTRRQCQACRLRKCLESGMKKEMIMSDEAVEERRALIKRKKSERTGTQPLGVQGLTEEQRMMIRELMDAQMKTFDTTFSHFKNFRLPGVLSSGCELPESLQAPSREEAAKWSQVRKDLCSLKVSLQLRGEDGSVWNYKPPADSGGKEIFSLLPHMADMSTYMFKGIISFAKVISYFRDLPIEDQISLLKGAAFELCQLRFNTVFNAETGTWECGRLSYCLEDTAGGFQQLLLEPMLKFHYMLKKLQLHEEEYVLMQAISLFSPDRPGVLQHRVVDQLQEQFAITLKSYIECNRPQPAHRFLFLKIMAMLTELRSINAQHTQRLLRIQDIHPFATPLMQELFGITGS
human RAR-related Orphan Receptor gamma (RORg), RORC (gene 6097), sequence (P51449 whole entry, looked up, the tested form may be a part): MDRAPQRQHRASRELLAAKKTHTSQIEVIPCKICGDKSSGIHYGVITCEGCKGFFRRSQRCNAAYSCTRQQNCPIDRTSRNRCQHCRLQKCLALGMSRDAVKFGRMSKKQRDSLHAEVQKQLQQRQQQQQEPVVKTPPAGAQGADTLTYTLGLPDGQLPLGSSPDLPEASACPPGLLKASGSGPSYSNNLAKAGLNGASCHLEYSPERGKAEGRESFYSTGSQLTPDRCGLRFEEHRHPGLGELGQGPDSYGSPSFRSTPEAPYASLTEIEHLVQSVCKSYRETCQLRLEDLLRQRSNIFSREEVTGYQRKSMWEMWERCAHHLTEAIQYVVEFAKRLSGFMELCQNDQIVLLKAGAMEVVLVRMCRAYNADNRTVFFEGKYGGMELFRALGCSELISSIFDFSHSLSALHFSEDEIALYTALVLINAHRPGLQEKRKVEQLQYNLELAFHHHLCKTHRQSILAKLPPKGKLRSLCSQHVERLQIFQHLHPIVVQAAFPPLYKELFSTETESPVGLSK
Peroxisome proliferator-activated receptor gamma (Homo sapiens), sequence (P37231 whole entry, looked up): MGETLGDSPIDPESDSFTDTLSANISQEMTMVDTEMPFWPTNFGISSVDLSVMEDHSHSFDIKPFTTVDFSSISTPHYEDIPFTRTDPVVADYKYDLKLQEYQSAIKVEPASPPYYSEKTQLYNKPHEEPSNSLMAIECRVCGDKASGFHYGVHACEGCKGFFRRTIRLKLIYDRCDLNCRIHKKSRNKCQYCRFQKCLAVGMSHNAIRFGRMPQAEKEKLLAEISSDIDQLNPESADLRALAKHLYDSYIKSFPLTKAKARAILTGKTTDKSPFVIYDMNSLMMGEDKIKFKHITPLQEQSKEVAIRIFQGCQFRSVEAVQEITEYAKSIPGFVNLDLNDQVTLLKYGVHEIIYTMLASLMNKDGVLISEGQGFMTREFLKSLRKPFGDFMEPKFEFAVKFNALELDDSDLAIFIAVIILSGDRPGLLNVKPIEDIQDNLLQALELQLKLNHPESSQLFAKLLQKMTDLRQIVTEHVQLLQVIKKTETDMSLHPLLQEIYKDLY
Myc proto-oncogene protein (Homo sapiens), sequence (P01106 whole entry, looked up, the tested form may be a part): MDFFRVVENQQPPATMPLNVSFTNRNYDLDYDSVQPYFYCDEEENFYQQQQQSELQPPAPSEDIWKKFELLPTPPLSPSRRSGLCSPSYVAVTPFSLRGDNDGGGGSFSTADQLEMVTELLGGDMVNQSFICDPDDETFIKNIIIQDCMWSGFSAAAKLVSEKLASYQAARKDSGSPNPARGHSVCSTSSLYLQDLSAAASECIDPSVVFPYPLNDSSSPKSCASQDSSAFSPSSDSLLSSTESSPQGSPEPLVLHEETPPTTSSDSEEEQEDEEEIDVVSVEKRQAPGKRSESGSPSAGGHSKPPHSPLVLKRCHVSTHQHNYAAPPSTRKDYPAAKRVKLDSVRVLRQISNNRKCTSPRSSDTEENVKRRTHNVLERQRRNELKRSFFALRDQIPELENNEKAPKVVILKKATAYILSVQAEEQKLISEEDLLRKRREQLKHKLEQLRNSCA

CN(N=O)c1ccc([N+](=O)[O-])cc1
active: [3] 32.3 µM | [6] 31.9 µM | [7] 19.8 µM
inactive: [1] | [2] | [4] | [5]

CCCCC(CC)C(=O)Cl (stereo not drawn)
inactive: [1] | [2] | [3] | [4] | [5] | [6] | [7] | [8]

O=C(O)C1(c2ccc3c(c2)OC[C@H](Cc2ccc(-c4ccccc4)cc2)[C@H]3O)CCCC1
inactive: [1] | [2] | [4] | [11] | [12] | [13] | [14] | [7]
active: [3] 8.26 µM | [9] 29.9 µM | [10] 20 µM | [5] 11 µM | [15] 13.2 µM

OCCN(CCO)CCO
inactive: [1] | [2] | [3] | [4] | [9] | [10] | [11] | [5] | [12] | [15] | [16]

CCOC(=O)c1ccccc1S(=O)(=O)NC(=O)Nc1nc(Cl)cc(OC)n1
inactive: [1] | [2] | [3] | [4] | [5] | [14] | [7] | [17] | [16]

O=C(CCl)NCO
active: [3] 65.2 µM
not listed: [5] | [6] | [13] | [14] | [17] | [19] | [20]
inactive: all other assays above

Clc1cccc(Cl)c1Cl
not listed: [6] | [7] | [8] | [13] | [14] | [16] | [20]
inactive: all other assays above

CCCCCCCCCCCCc1cccc(S(=O)(=O)O)c1
active: [3] 44.3 µM
not listed: [5] | [6] | [8] | [14] | [16] | [18] | [19] | [20]
inactive: all other assays above

CC(O)(CS(=O)(=O)c1ccc(F)cc1)C(=O)Nc1ccc(C#N)c(C(F)(F)F)c1 (stereo not drawn)
inactive: [1] | [2] | [20] | [7]
active: [3] 94.5 µM | [4] 58 µM

Cc1cc(SCc2sc(-c3ccc(C(F)(F)F)c(F)c3)nc2C)ccc1OCC(=O)O
inactive: [1] | [2] | [3]
active: [4] 15.6 µM | [20] 47.1 µM | [6] 0.887 µM | [7] 2.05 µM

[F][Sn]([c]1ccccc1)([c]1ccccc1)[c]1ccccc1
active: [1] 2.12 µM | [2] 0.685 µM | [4] 0.335 µM | [20] 0.316 µM | [6] 0.0401 µM
inactive: [3] | [7]

OC[C@@H](O)[C@H]1O[C@@H]2O[C@H](C(Cl)(Cl)Cl)O[C@@H]2[C@H]1O
inactive: [1] | [2] | [3] | [4] | [5] | [13] | [14] | [6] | [7] | [16]

C=C(C)C(=O)OCC(CC)CCCC (stereo not drawn)
inactive: [1] | [2] | [3] | [4] | [20] | [6] | [7]

CC(C=O)Cc1ccc2c(c1)OCO2 (stereo not drawn)
active: [7] 21.5 µM
not listed: [5] | [13] | [16] | [17] | [19] | [20]
inactive: all other assays above

CC(C)O.CC(C)O.OCCN(CCO)CCO.OCCN(CCO)CCO.[Ti]
not listed: [6] | [8] | [14] | [17] | [18] | [20]
inactive: all other assays above

N#Cc1ccc(Cl)cc1
inactive: [1] | [2] | [3] | [4] | [5] | [18] | [6] | [7] | [17] | [16] | [8]

CCC(C)(C#N)N=NC(C)(C#N)CC (stereo not drawn)
not listed: [13] | [14] | [17] | [18] | [19] | [20]
inactive: all other assays above

CNC(=O)CSP(=O)(OC)OC
inactive: [1] | [2] | [3] | [4] | [5] | [18] | [6]
